{"source": "PubChem BioAssay (Tox21)", "key": {"[1]": {"assay": "qHTS assay to identify aromatase inhibitors - cell viability counter screen (AID 743084);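 also: cells stimulated with testosterone during compound exposure; nearly all actives have a fitted effect of over 55% in size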"}, "[2]": {"biological_target": "Aryl hydrocarbon receptor (Homo sapiens) (UniProt P35869)", "sequence (P35869 whole entry, looked up)": "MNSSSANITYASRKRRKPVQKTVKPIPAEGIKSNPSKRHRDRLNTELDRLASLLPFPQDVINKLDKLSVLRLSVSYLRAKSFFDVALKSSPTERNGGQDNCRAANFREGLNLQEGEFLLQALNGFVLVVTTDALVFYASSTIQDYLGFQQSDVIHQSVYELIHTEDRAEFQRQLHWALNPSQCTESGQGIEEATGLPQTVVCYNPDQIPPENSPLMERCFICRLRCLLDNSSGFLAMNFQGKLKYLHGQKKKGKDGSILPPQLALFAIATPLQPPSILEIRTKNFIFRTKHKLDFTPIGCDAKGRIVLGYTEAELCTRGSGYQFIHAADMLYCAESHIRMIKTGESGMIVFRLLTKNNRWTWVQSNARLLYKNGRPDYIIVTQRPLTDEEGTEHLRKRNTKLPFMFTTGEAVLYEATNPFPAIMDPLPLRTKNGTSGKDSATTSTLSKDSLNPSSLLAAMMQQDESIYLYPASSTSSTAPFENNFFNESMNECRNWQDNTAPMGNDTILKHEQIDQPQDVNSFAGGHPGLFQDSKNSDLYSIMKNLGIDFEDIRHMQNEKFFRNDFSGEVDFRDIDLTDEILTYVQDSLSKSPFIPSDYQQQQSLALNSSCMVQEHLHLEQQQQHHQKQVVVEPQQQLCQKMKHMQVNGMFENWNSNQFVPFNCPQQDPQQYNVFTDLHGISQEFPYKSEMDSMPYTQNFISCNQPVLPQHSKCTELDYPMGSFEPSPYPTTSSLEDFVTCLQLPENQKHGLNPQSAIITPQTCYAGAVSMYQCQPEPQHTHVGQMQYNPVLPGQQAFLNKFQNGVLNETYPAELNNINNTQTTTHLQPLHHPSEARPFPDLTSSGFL", "assay": "qHTS assay to identify small molecule that activate the aryl hydrocarbon receptor (AhR) signaling pathway (AID 743085); also: series mostly up to about 70 µM; nearly all actives have a fitted effect of over 15% in size", "outline": "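Compounds were tested in HepG2 hepatocellular carcinoma cells harbouring a stably integrated luciferase gene under control of 20 DREs. Increased reporter signal after 24 h treatment at 37C was taken as AhR activation.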"}, "[3]": {"assay": "qHTS assay to identify small molecule that activate the aryl hydrocarbon receptor (AhR) signaling pathway - cell viability counter screen (AID 743086); also: series mostly up to about 70 µM; nearly all actives have a fitted effect of over 45% in size", "outline": "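HepG2-AhR-luc (HG2L7.5c1) cells, 4000/well, were preincubated 5 h at 37C, exposed to compound in qHTS format for 24 hr at 37C, then given CellTiter-Fluor for 30 min; viability was read as fluorescence in the reporter wells.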"}, "[4]": {"biological_target": "Peroxisome proliferator-activated receptor gamma (Homo sapiens) (UniProt P37231)", "sequence (P37231 whole entry, looked up)": "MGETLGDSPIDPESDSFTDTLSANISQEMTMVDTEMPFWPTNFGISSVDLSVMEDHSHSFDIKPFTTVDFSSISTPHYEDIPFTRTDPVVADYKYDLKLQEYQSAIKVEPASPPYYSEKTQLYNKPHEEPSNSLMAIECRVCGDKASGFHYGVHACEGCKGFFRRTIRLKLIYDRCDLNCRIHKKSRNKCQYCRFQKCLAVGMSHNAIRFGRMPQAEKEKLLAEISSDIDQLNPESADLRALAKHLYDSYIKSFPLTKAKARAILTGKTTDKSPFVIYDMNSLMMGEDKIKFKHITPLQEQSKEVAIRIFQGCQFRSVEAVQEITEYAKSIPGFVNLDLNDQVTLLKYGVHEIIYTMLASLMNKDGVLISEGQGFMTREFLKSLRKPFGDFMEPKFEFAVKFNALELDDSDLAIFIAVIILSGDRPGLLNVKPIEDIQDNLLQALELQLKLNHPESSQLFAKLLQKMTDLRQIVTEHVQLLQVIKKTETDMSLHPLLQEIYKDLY", "assay": "qHTS assay to identify small molecule agonists of the peroxisome proliferator-activated receptor gamma (PPARg) signaling pathway (AID 743094; active = well fitted activation curve with a large enough effect in the signal ratio in the repeat runs, not every such curve was filed as active; the % refers to the signal ratio)", "outline": "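GeneBLAzer PPARg UAS-bla HEK293H cells carrying a stably integrated beta-lactamase reporter were pre-incubated 5 h at 37C, then exposed to compounds in DMSO for 17 h at 37C; LiveBLAzer B/G FRET substrate was added for 1 h at room temperature and fluorescence read.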"}, "[5]": {"biological_target": "Peroxisome proliferator-activated receptor gamma (Homo sapiens) (UniProt P37231)", "assay": "qHTS assay to identify small molecule antagonists of the peroxisome proliferator-activated receptor gamma (PPARg) signaling pathway (AID 743191; calls by dose curve; also: series mostly up to about 63 µM; nearly all actives have a fitted effect of over 30% in size)", "outline": "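GeneBLAzer PPARg UAS-bla HEK293H cells carrying a UAS-driven beta-lactamase reporter were plated at 3000 cells/well, preincubated 5 h at 37C, then given compound for 17 h at 37C; LiveBLAzer B/G FRET substrate was read after 1 h at room temperature.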"}, "[6]": {"assay": "qHTS assay to identify small molecule antagonists of the peroxisome proliferator-activated receptor gamma (PPARg) signaling pathway - cell viability counter screen (AID 743194); also: nearly all actives have a fitted effect of over 55% in size", "outline": "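PPARg-UAS-bla HEK293H cells were plated, rested 5 h at 37 C, then treated with compounds plus rosiglitazone (50 nM final) for 17 h at 37 C; viability was then read by CellTiter-Glo luminescence after 30 min at room temperature.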"}, "[7]": {"assay": "qHTS assay for small molecule agonists of the antioxidant response element (ARE) signaling pathway (AID 743202; active = well fitted activation curve with a large enough effect in the signal ratio in the repeat runs, not every such curve was filed as active; the % refers to the signal ratio; also: potency is read from the fitted curve at half-maximal effect)", "outline": "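Compounds delivered in DMSO to ARE-bla HepG2 cells (2,000 cells/well, pre-incubated 5 h) and left 16 h at 37 C. LiveBLAzer B/G FRET substrate then added for 2 h at RT before fluorescence reading.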"}, "[8]": {"assay": "qHTS assay for small molecule agonists of the antioxidant response element (ARE) signaling pathway - cell viability counter screen (AID 743203; calls by dose curve; also: nearly all actives have a fitted effect of over 55% in size)", "outline": "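CellSensor ARE-bla HepG2 cells, 2,000 per well, rested 5 hrs at 37C/5% CO2, then exposed to compound in DMSO for 16 hrs; viability read as CellTiter-Glo luminescence after 30 min at room temperature, in the reporter wells.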"}, "[9]": {"assay": "qHTS assay for small molecule activators of the heat shock response signaling pathway - cell viability counter screen (AID 743209); also: nearly all actives have a fitted effect of over 50% in size", "outline": "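CellSensor HSE-bla HeLa cells, plated overnight at 37 C/5% CO2, were exposed to compounds in DMSO for 5 h at 37 C. Viability was then read in the same wells by CellTiter-Glo luminescence after 30 min at room temperature.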"}, "[10]": {"assay": "qHTS assay for small molecule activators of the heat shock response signaling pathway (AID 743210; active = well fitted activation curve with a large enough effect in the signal ratio in the repeat runs, with a control signal flat, not every such curve was filed as active; the % refers to the signal ratio; also: series mostly up to about 63 µM)", "outline": "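Reporter gene assay: HeLa cells stably bearing an HSE-bla construct, compound treatment 5 h at 37 C, LiveBLAzer substrate 2.5 h at RT, fluorescence intensity.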"}, "[11]": {"assay": "qHTS assay to identify small molecule agonists of the peroxisome proliferator-activated receptor delta (PPARd) signaling pathway - cell viability counter screen (AID 743211); also: nearly all actives have a fitted effect of over 55% in size", "outline": "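Counter screen for cytotoxicity run in parallel with the PPARd reporter screen. Beta-lactamase reporter HEK293H cells exposed to compounds 17 h; ATP-based CellTiter-Glo luminescence quantified viability.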"}, "[12]": {"biological_target": "Peroxisome proliferator-activated receptor delta (Homo sapiens) (UniProt Q03181)", "sequence (Q03181 whole entry, looked up)": "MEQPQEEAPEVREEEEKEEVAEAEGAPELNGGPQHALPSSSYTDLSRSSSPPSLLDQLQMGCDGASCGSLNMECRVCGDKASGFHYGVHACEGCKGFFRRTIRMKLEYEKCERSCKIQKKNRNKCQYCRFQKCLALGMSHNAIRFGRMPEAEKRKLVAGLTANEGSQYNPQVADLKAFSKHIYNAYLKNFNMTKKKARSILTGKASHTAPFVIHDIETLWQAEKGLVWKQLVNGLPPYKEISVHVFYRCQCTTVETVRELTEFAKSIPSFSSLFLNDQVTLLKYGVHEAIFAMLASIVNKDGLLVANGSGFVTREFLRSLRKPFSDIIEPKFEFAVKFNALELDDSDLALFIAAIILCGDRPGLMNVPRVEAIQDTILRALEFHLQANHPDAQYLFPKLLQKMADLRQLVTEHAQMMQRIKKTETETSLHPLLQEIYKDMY", "assay": "qHTS assay to identify small molecule agonists of the peroxisome proliferator-activated receptor delta (PPARd) signaling pathway (AID 743212; calls by dose curve)", "outline": "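A PPARd-bla HEK293H line with beta-lactamase under an Upstream Activator Sequence is treated with compounds at 37 C. Substrate loading for 2 h at room temperature precedes the fluorescence measurement.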"}, "[13]": {"assay": "qHTS assay to identify small molecule antagonists of the peroxisome proliferator-activated receptor delta (PPARd) signaling pathway - cell viability counter screen (AID 743213); also: nearly all actives have a fitted effect of over 50% in size", "outline": "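Luminescence from CellTiter-Glo, added after the bla read and incubated 30 min at room temperature, gives viability of HEK293H PPARd-bla cells exposed to compounds for 17 h at 37 C with 300 nM L165041.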"}, "[14]": {"biological_target": "Peroxisome proliferator-activated receptor delta (Homo sapiens) (UniProt Q03181)", "assay": "qHTS assay to identify small molecule antagonists of the peroxisome proliferator-activated receptor delta (PPARd) signaling pathway (AID 743215; active = well fitted inhibition curve with a large enough effect in the signal ratio in the repeat runs, not every such curve was filed as active; the % refers to the signal ratio; also: series mostly up to about 62 µM)", "outline": "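PPARd UAS-bla HEK293H cells were pre-incubated 5 h at 37 C, then given test compounds in DMSO plus agonist L165041 (300 nM final). After 17 h at 37 C, beta-lactamase FRET substrate was added; fluorescence read after 2 h at room temperature.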"}, "[15]": {"biological_target": "Bile acid receptor (Homo sapiens) (UniProt Q96RI1)", "sequence (Q96RI1 whole entry, looked up)": "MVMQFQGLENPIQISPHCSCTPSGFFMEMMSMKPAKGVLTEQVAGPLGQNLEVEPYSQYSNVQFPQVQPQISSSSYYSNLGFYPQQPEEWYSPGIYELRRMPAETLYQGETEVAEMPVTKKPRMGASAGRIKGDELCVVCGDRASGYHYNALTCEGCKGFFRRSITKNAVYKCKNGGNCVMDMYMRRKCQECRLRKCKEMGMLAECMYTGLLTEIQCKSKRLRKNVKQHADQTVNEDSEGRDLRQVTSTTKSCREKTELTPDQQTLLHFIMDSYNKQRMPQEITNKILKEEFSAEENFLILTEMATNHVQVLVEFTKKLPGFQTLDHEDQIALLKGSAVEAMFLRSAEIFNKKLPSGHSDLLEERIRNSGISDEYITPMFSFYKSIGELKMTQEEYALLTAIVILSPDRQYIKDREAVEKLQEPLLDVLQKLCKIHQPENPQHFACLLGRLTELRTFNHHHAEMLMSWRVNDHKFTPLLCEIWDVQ", "assay": "qHTS assay to identify small molecule antagonists of the farnesoid-X-receptor (FXR) signaling pathway (AID 743217; active = well fitted inhibition curve with a large enough effect in the signal ratio in the repeat runs, not every such curve was filed as active; the % refers to the signal ratio)", "outline": "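FXR-UAS-bla HEK 293T cells pre-incubated 5 h at 37 °C, then exposed to compounds with chenodeoxycholic acid (50 uM final) for 16 h at 37 °C. Beta-lactamase reporter read by LiveBLAzer B/G FRET substrate fluorescence after 2 h at room temperature.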"}, "[16]": {"biological_target": "Bile acid receptor (Homo sapiens) (UniProt Q96RI1)", "assay": "qHTS assay to identify small molecule agonists of the farnesoid-X-receptor (FXR) signaling pathway (AID 743220; active = well fitted activation curve with a large enough effect in the signal ratio in the repeat runs, not every such curve was filed as active; the % refers to the signal ratio)", "outline": "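Beta-lactamase reporter under UAS control in GeneBLAzer FXR HEK 293T cells (5000/well) measured with LiveBLAzer FRET substrate after 2 h at room temperature. Compound exposure lasted 16 h at 37C.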"}, "[17]": {"assay": "qHTS assay to identify small molecule antagonists of the farnesoid-X-receptor (FXR) signaling pathway - cell viability counter screen (AID 743221; active = well fitted cell-killing curve with a large enough effect in the repeat runs, not every such curve was filed as active; also: nearly all actives have a fitted effect of over 50% in size)", "outline": "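Multiplexed counter screen: viability of FXR-bla HEK 293T cells under agonist stimulation by chenodeoxycholic acid (50 uM, final) and test compound for 16 h at 37 C, measured by CellTiter-Glo luminescence in the reporter wells.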"}, "[18]": {"biological_target": "Vitamin D3 receptor (Homo sapiens) (UniProt P11473)", "sequence (P11473 whole entry, looked up)": "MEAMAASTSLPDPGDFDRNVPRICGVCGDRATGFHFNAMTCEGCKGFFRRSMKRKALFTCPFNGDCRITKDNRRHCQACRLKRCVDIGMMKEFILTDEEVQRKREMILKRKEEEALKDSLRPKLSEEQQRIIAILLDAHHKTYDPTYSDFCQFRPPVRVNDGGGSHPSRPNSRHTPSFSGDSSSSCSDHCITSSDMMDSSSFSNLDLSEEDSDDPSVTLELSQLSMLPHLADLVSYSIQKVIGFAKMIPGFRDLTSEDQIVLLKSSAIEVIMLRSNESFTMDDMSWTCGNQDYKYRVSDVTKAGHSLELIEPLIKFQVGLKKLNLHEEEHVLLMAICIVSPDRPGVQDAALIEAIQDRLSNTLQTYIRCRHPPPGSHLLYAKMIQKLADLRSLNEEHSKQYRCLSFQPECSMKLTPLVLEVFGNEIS", "assay": "qHTS assay to identify small molecule agonists of the vitamin D receptor (VDR) signaling pathway (AID 743222; calls by dose curve)", "outline": "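VDR-bla cells were plated 4 h at 37C/5% CO2, then exposed to compounds in DMSO for 16 h. After LiveBLAzer B/G FRET substrate addition and 2 h at room temperature, beta-lactamase reporter fluorescence was read.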"}, "[19]": {"biological_target": "Vitamin D3 receptor (Homo sapiens) (UniProt P11473)", "assay": "qHTS assay to identify small molecule antagonists of the vitamin D receptor (VDR) signaling pathway (AID 743223; active = well fitted inhibition curve with a large enough effect in the signal ratio in the repeat runs, not every such curve was filed as active; the % refers to the signal ratio)", "outline": "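Cells carrying a VDR-driven beta-lactamase reporter (VDR-bla) were co-treated with compound and 3 nM final 1alpha,25-dihydroxyvitamin D3 for 16 h at 37C; reporter activity was measured as FRET substrate fluorescence after 2 h at room temperature.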"}, "[20]": {"assay": "qHTS assay to identify small molecule agonists of the farnesoid-X-receptor (FXR) signaling pathway - cell viability counter screen (AID 743218); also: nearly all actives have a fitted effect of over 45% in size", "outline": "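FXR-UAS-bla HEK 293T cells, plated 5 h at 37 C, were exposed to compounds for 16 h at 37 C. CellTiter-Glo was then added to the same wells as the bla readout; luminescence read after 30 min at room temperature.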"}}, "note": "Results filed as inconclusive are left out. A call without a number means that no potency is given here. Calls of active or inactive are those of the source. Unless noted, calls follow the shape of the dose curve; as a rule, active = well fitted curve in the direction sought with a large enough effect in the repeat runs; inconclusive = weak or mixed curves; inactive = no such curve, though single readings can be large; an effect the other way counts as inactive or inconclusive."}
{"smiles": "CCOC(=O)NNc1nncc2ccccc12", "values": [{"measurement": "Potency", "setting": "[1]", "value": "inactive"}, {"measurement": "Potency", "setting": "[2]", "value": "inactive"}, {"measurement": "outcome", "setting": "[3]", "value": "inactive"}, {"measurement": "outcome", "setting": "[4]", "value": "inactive"}, {"measurement": "outcome", "setting": "[5]", "value": "inactive"}, {"measurement": "outcome", "setting": "[6]", "value": "inactive"}, {"measurement": "Potency", "setting": "[7]", "value": "inactive"}, {"measurement": "outcome", "setting": "[8]", "value": "inactive"}, {"measurement": "outcome", "setting": "[9]", "value": "inactive"}, {"measurement": "Potency", "setting": "[10]", "value": "inactive"}, {"measurement": "outcome", "setting": "[11]", "value": "inactive"}, {"measurement": "outcome", "setting": "[12]", "value": "inactive"}, {"measurement": "outcome", "setting": "[13]", "value": "inactive"}, {"measurement": "Potency", "setting": "[14]", "value": "inactive"}, {"measurement": "outcome", "setting": "[15]", "value": "inactive"}, {"measurement": "outcome", "setting": "[16]", "value": "inactive"}, {"measurement": "Potency", "setting": "[17]", "value": "inactive"}, {"measurement": "outcome", "setting": "[18]", "value": "inactive"}, {"measurement": "outcome", "setting": "[19]", "value": "inactive"}]}
{"smiles": "O=c1[nH]c(=O)n([C@H]2C[C@H](O)[C@@H](CO)O2)cc1Br", "values": [{"measurement": "Potency", "setting": "[1]", "value": "inactive"}, {"measurement": "Potency", "setting": "[2]", "value": "inactive"}, {"measurement": "outcome", "setting": "[3]", "value": "inactive"}, {"measurement": "outcome", "setting": "[4]", "value": "inactive"}, {"measurement": "outcome", "setting": "[5]", "value": "inactive"}, {"measurement": "outcome", "setting": "[6]", "value": "inactive"}, {"measurement": "Potency", "setting": "[7]", "value": "inactive"}, {"measurement": "outcome", "setting": "[8]", "value": "inactive"}, {"measurement": "outcome", "setting": "[9]", "value": "inactive"}, {"measurement": "Potency", "setting": "[10]", "value": "inactive"}, {"measurement": "outcome", "setting": "[11]", "value": "inactive"}, {"measurement": "outcome", "setting": "[12]", "value": "inactive"}, {"measurement": "outcome", "setting": "[13]", "value": "inactive"}, {"measurement": "outcome", "setting": "[15]", "value": "inactive"}, {"measurement": "Potency", "setting": "[20]", "value": "inactive"}, {"measurement": "outcome", "setting": "[16]", "value": "inactive"}, {"measurement": "Potency", "setting": "[17]", "value": "inactive"}, {"measurement": "outcome", "setting": "[18]", "value": "inactive"}, {"measurement": "outcome", "setting": "[19]", "value": "inactive"}]}
{"smiles": "CCCCCCCCCC", "values": [{"measurement": "Potency", "setting": "[1]", "value": "inactive"}, {"measurement": "Potency", "setting": "[2]", "value": "inactive"}, {"measurement": "outcome", "setting": "[3]", "value": "inactive"}, {"measurement": "outcome", "setting": "[4]", "value": "inactive"}, {"measurement": "outcome", "setting": "[5]", "value": "inactive"}, {"measurement": "outcome", "setting": "[6]", "value": "inactive"}, {"measurement": "Potency", "setting": "[7]", "value": "inactive"}, {"measurement": "outcome", "setting": "[8]", "value": "inactive"}, {"measurement": "outcome", "setting": "[9]", "value": "inactive"}, {"measurement": "Potency", "setting": "[10]", "value": "inactive"}, {"measurement": "outcome", "setting": "[11]", "value": "inactive"}, {"measurement": "outcome", "setting": "[12]", "value": "inactive"}, {"measurement": "Potency", "setting": "[14]", "value": "inactive"}, {"measurement": "outcome", "setting": "[15]", "value": "inactive"}, {"measurement": "Potency", "setting": "[20]", "value": "inactive"}, {"measurement": "outcome", "setting": "[16]", "value": "inactive"}, {"measurement": "Potency", "setting": "[17]", "value": "inactive"}, {"measurement": "outcome", "setting": "[18]", "value": "inactive"}, {"measurement": "outcome", "setting": "[19]", "value": "inactive"}]}
{"smiles": "C#C[C@]1(O)CC[C@H]2[C@@H]3CCC4=CC(=O)CC[C@@H]4[C@H]3CC[C@@]21C", "values": [{"measurement": "Potency", "setting": "[1]", "value": "inactive"}, {"measurement": "Potency", "setting": "[2]", "value": "inactive"}, {"measurement": "outcome", "setting": "[3]", "value": "inactive"}, {"measurement": "outcome", "setting": "[4]", "value": "inactive"}, {"measurement": "outcome", "setting": "[5]", "value": "inactive"}, {"measurement": "outcome", "setting": "[6]", "value": "inactive"}, {"measurement": "Potency", "setting": "[7]", "value": "24.3 µM (active)"}, {"measurement": "outcome", "setting": "[8]", "value": "inactive"}, {"measurement": "outcome", "setting": "[9]", "value": "inactive"}, {"measurement": "Potency", "setting": "[10]", "value": "inactive"}, {"measurement": "outcome", "setting": "[11]", "value": "inactive"}, {"measurement": "outcome", "setting": "[13]", "value": "inactive"}, {"measurement": "Potency", "setting": "[14]", "value": "inactive"}, {"measurement": "Potency", "setting": "[20]", "value": "inactive"}, {"measurement": "Potency", "setting": "[17]", "value": "inactive"}]}
